This is a sample that favours compounds with a hit; in the whole collection about 21% have one here.
Pf growth 96h = Primary qHTS for delayed death inhibitors of the malarial parasite plastid, 96 hour incubation | P. falciparum luciferase reporter growth, 96 h | Potency, µM (doses to about 28.7 µM), for inactives: top-dose activity change, negative = inhibition, most hits filed as inhibitors | hit rate 6.9% among 320,000 | AID 504834, 2011; note: potency is the fitted concentration of half-maximal effect; % is set by controls: 0 for no effect and ±100 for the full control effect
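Delayed-death screen, second-generation endpoint: infected erythrocytes, 2% hematocrit, 0.05% parasitemia final; 96 hours at 37 C, 5% CO2; luciferase detection reagent; luminescence decrease equals reduced growth.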
Pf growth 48h = Primary qHTS for delayed death inhibitors of the malarial parasite plastid, 48 hour incubation; Potency, µM (titrated, usually from 28.7 µM), without a hit: at the top dose activity change, negative = inhibition, hits mostly inhibitors; P. falciparum luciferase growth in erythrocytes, 48 h; hit rate 5.9% among 310,000; note: potency is the fitted concentration of half-maximal effect; % is set by controls: 0 for no effect and ±100 for the full control effect
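First compound was added to culture medium, then infected red cells at 0.1% parasitemia and 2% hematocrit (final). After incubation at 37 C under 5% CO2, luciferase detection reagent was dispensed and light output recorded.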
Cycloheximide cs = Cycloheximide Counterscreen for Small Molecule Inhibitors of Shiga Toxin | cell reporter, cycloheximide protein synthesis inhibition counterscreen | max response, % | hit rate 12% among 300,000; in the data active = max response mostly above about 13%, no sharp cut-off; inactive = mostly below about 14%; note: read at 38.3 µM for the half of the compounds with a filed dose; 0% is about no effect
Shiga toxin inh = A qHTS for Small Molecule Inhibitors of Shiga Toxin. inhibition, % at 38.7 µM. Vero cells, Shiga toxin protein synthesis inhibition reporter. hit rate 9.2% among 290,000; in the data active = inhibition mostly above about 28%, no sharp cut-off; inactive = mostly below about 43%; note: 0% is about no effect
NS1 function inh = qHTS Assay for Inhibitors of Influenza NS1 Protein Function; Potency, µM (titrated, usually from 46.1 µM), inactives show top-dose activity, positive = more growth; hit rate 0.4% among 270,000; calls by dose curve; note: potency is the fitted concentration of half-maximal effect; actives are rising curves; nearly all actives have a fitted effect of over 50% in size
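Recovery from NS1-induced slow growth read by OD600 in budding yeast switched to galactose assay medium (pH 6.0, -URA) at 1:100 dilution. Compound 23 nl per well; the matching strain lacking NS1 serves as control.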
Active calls of the source: *. Unless noted, calls come from the whole dose curve; as a rule, active = well fitted inhibition curve with a large enough effect; inconclusive = small, poorly fitted or top-dose-only effect, or another doubt; inactive = no such curve, though single readings can be large or run the other way.

For CCc1ccc(NC(=O)CSc2nnc(Cc3cccn3C)n2-c2ccc(OC)cc2)cc1 the results were Pf growth 96h 8.3µM*, Pf growth 48h inconclusive, Cycloheximide cs -2, Shiga toxin inh -2 and NS1 function inh -37%.
CC(C)(O)C#Cc1ccc(CN2CCN(Cc3ccccc3)C(CCO)C2)s1 (configuration not stated) was read as Pf growth 96h inconclusive, Pf growth 48h inconclusive, Cycloheximide cs 6, Shiga toxin inh -7 and NS1 function inh 9%.
`COc1cc(/C=C/C(=O)OCC(=O)Nc2ccc3c(c2)OCCO3)ccc1O` gave Pf growth 96h 32%, Pf growth 48h 18%, Cycloheximide cs 4, Shiga toxin inh 17 and NS1 function inh 16%.
Cc1ccc(C)c(S(=O)(=O)N2CCN(C(=O)c3ccc(-n4cncn4)c([N+](=O)[O-])c3)CC2)c1 was read as Pf growth 96h 12µM* and Pf growth 48h inconclusive.
Screening Nc1cc2nn(-c3ccccc3)nc2cc1Cl returned Pf growth 96h -13%, Pf growth 48h inactive, Cycloheximide cs 32* and Shiga toxin inh 141*.
For O=C(N/N=C/c1ccccc1[N+](=O)[O-])c1ccncc1 the results were Pf growth 96h 0.17µM*, Pf growth 48h 75%, Cycloheximide cs 21*, Shiga toxin inh 40* and NS1 function inh 2%.
For CC(OC(=O)C1CC1C)C(=O)Nc1ncc(Cl)cc1Cl (configuration not stated) the results were Pf growth 96h 17% and Pf growth 48h 3%.
`CCOC(=O)c1c[nH]c2c(Cl)c(Cl)ccc2c1=O` gave Pf growth 96h -34%, Pf growth 48h -1%, Cycloheximide cs -1, Shiga toxin inh -20 and NS1 function inh 2%.
Screening CCOC(=O)C1=C(C)Nc2nnnn2C1c1ccc(OC)c(Br)c1 (configuration not stated) returned Pf growth 96h 12µM*, Pf growth 48h inconclusive, Cycloheximide cs -4, Shiga toxin inh -9 and NS1 function inh -9%.
Screening O=C(O)Cc1ccc(C(=O)c2ccc(Cl)cc2)s1 returned Pf growth 96h -26%, Cycloheximide cs 8, Shiga toxin inh -8 and NS1 function inh -8%.
Screening COc1ccc(C(=O)NCC(=O)Nc2ccccc2)cc1OC returned Pf growth 48h 37%, Cycloheximide cs 5, Shiga toxin inh -15 and NS1 function inh 6%.
Screening CN(C)c1ccc(/C=N/NC(=O)c2ccccc2Cl)cc1 returned Pf growth 96h -4%, Pf growth 48h 87%, Cycloheximide cs 35*, Shiga toxin inh 10 and NS1 function inh -39%.
`Cc1cc(SCCOc2ccccc2)nc(N)n1` gave Pf growth 96h 23%, Pf growth 48h 99%, Cycloheximide cs 28*, Shiga toxin inh 80* and NS1 function inh -75%.
For Cc1cccc(N2CCN(S(=O)(=O)c3ccc4c(c3)NC(=O)CO4)CC2)c1C the results were Pf growth 96h inconclusive, Pf growth 48h -14%, Cycloheximide cs -11, Shiga toxin inh -10 and NS1 function inh -2%.
`O=C(CSc1nc2ccccc2c(=O)n1CCCO)NCc1ccccc1` gave Pf growth 96h -10%, Pf growth 48h -5%, Cycloheximide cs 10, Shiga toxin inh 20 and NS1 function inh -1%.
For CCCCc1cc(=O)oc2cc(C)cc(OCC(=O)Nc3cccnc3)c12 the results were Pf growth 96h 0.52µM*, Pf growth 48h 0.47µM*, Cycloheximide cs -1, Shiga toxin inh -5 and NS1 function inh -3%.
CCOCCn1c(SC(C)C(C)=O)nc2c1c(=O)[nH]c(=O)n2C (configuration not stated) was read as Pf growth 96h 36%, Pf growth 48h 9%, Cycloheximide cs 1, Shiga toxin inh -2 and NS1 function inh 6%.
`O=C(NNC(=O)c1ccccc1Br)c1cccc(Cl)c1` gave Pf growth 96h 129%, Pf growth 48h 61%, Cycloheximide cs 83*, Shiga toxin inh 50* and NS1 function inh -78%.
For CCOC(=O)C1=C(c2ccccc2)O/C(=C(/C#N)C(F)(F)F)S1 the results were Pf growth 48h 9.3µM*, Cycloheximide cs 8, Shiga toxin inh 35 and NS1 function inh 10%.
`C#CCNC(=O)c1ccc(OCc2ccccc2)cc1Cl` gave Pf growth 96h 149%, Pf growth 48h 55%, Cycloheximide cs 19 and Shiga toxin inh 58*.
Screening O=C(COC(=O)c1ccc(O)cc1O)Nc1cc(-c2ccccc2)nn1-c1ccccc1 returned Pf growth 96h 4.7µM* and Pf growth 48h 12µM*.
Screening Cc1cccc(-c2noc(CNS(=O)(=O)c3ccccc3)n2)c1 returned Pf growth 96h -29%, Pf growth 48h 23%, Cycloheximide cs 18*, Shiga toxin inh 10 and NS1 function inh -4%.
For Cc1cc(-c2nnc(CCC(=O)NCc3cc(F)cc(C(F)(F)F)c3)o2)no1 the results were Pf growth 96h -23%, Pf growth 48h -10%, Cycloheximide cs 25*, Shiga toxin inh 32 and NS1 function inh 11%.
Screening O=C(NCc1ccccc1)C(=O)NCC1COc2ccccc2O1 (configuration not stated) returned Pf growth 96h 14%, Pf growth 48h 1%, Cycloheximide cs -2, Shiga toxin inh 3 and NS1 function inh 0%.
`CCN(CC)CCN(Cc1cc2cc3c(cc2[nH]c1=O)OCO3)C(=S)NCC(C)C` gave Pf growth 96h 3.7µM*, Pf growth 48h inconclusive, Cycloheximide cs -3, Shiga toxin inh -20 and NS1 function inh 3%.
Screening NNC(=O)c1ccc(Cn2cc(Cl)cn2)cc1 returned Pf growth 96h inconclusive, Pf growth 48h 0%, Cycloheximide cs -4, Shiga toxin inh 13 and NS1 function inh 5%.
COc1ccc(NC(=O)CSc2nc(C)c3c(c2C#N)CCCC3)cc1 was read as Pf growth 96h 32%, Pf growth 48h -9%, Cycloheximide cs 2, Shiga toxin inh -25 and NS1 function inh -14%.
N#CCC(=O)Nn1c(=S)[nH]c2ccccc2c1=O was read as Pf growth 96h inconclusive, Pf growth 48h 0%, Cycloheximide cs 16 and Shiga toxin inh 10.
For O=C1C=C(c2ccccc2)C[C@H](c2cccs2)[C@H]1n1nnc([N+](=O)[O-])n1 the results were Pf growth 96h 8.3µM*, Pf growth 48h 1.9µM*, Cycloheximide cs -2, Shiga toxin inh 10 and NS1 function inh 12%.
O=C(OCC#CCSc1nc2ccccc2s1)c1ccco1 was read as Pf growth 96h 58%, Pf growth 48h 25%, Cycloheximide cs 37*, Shiga toxin inh 69 and NS1 function inh -35%.
CN(C)S(=O)(=O)c1cccc(COC(=O)CN2CCCCCC2=O)c1 was read as Pf growth 96h 20%, Pf growth 48h -2%, Cycloheximide cs -4, Shiga toxin inh -5 and NS1 function inh 15%.
Screening CCOC(=O)/C(C#N)=C(\O)c1ccc(NC(=O)c2ccc([N+](=O)[O-])cc2)cc1 returned Pf growth 96h -7%, Pf growth 48h -16%, Cycloheximide cs -2, Shiga toxin inh -4 and NS1 function inh 18%.
COc1ccccc1OCc1ccc(C(=O)Nc2ccc(Cl)cn2)o1 was read as Pf growth 96h -3%, Pf growth 48h 61%, Cycloheximide cs 12*, Shiga toxin inh 30 and NS1 function inh 2%.

Source: PubChem BioAssay (National Center for Advancing Translational Sciences (NCATS))
